Nine compounds from PubChem BioAssay can be followed below.

Molecules are shown by their SMILES. The source made the active and inactive calls.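 Rule for the calls, unless noted: active = NADPH fluorescence slope more negative than the mean of all samples by about 3 SD, 99.7% confidence; inactive = the rest.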

The inhibition is the change of the read-out against control, counted positive when it falls.

The nature of test [1]: inhibitors of TNFa-induced NFkB p65 translocation, primary screen, imaging, HUVEC, MLSMR starter and 10KST1 sets (AID 438;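 active = inhibition above 20% together with a positive visual image hit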;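 note: compound added about 3h40 before a 20 min TNFalpha stimulation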;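 for inhibition: signal is the nuclear over cytoplasmic p65 intensity ratio per well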). Particulars: HUVEC TNFa-induced p65 nuclear translocation; cell count: measured here: nuclei count (cytotoxicity indicator), at 2.08 µM; inhibition: at 2 µM, stronger effect = higher value, 0% TNFa-plus-vehicle, 100% no-TNFa wells.
Test [2] in a line: inhibitors of mutant huntingtin aggregation, primary screen, imaging, exon1htt(103Q)mCFP cells, high-content imaging (AID 483;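 active = visual image review flags a hit and inhibition of aggregation exceeds 20%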;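 note: compound exposure lasted 3 days before fixation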;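 for nuclei count: percent of the per-plate median nuclei count of sample wells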). The settings on record: exon1htt(103Q)mCFP cell line, aggregate imaging, at 2 µM; inhibition of aggregation: stronger effect = higher value; nuclei count: measured here: cell count, toxicity.
A short description of test [3]: inhibitors of E-selectin induction by TNFa, primary screen, imaging, HUVEC, immunofluorescence, MLSMR starter and 10KST1 sets (AID 487;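 active = visually confirmed hit in the image check and inhibition above 20%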;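 for inhibition: signal is fraction of cell area covered by stained E-selectin grains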;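 for nuclei count: 100% = median nuclei count of all wells on the same plate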). The settings on record: HUVEC TNFalpha-induced E-selectin immunofluorescence imaging, at 2 µM; inhibition: stronger effect = higher value; nuclei count: measured here: cell number, toxicity.
For test [4], the target named is Voltage-gated potassium channel subunit beta-2 (Rattus norvegicus) (UniProt P62483). Nature of the test: KvBeta enzyme negative modulators, primary screen, biochemical, NADPH fluorescence (AID 622;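 active = fluorescence slope higher than the sample average by over 3 SD, cut at about -0.22 in these data, passing the limit was not always enough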;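 note: slope of raw intensity against log time taken from 70 to 1610 s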). The settings on record: recombinant KvBeta, 4-cyanobenzaldehyde reduction, at 10 µM, stronger effect = higher value.
Test [5] has the same target. Nature of the test: KvBeta positive modulators, primary screen, biochemical, NADPH fluorescence (AID 623).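 Note: fluorescence intensity change per second fitted from 20 to 320 s.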 Particulars: Recombinant KvBeta, NADPH fluorescence decrease slope, 10 min; at 10 µM; stronger effect = lower value.
The target of test [6] is Alpha-2C adrenergic receptor (Homo sapiens) (UniProt P18825). Kind of test: modulators of alpha2C/GIRK thallium flux, primary screen, cell-based, HEK293 alpha2C/GIRK1/2 (AID 624;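 active = fluorescence slope after compound addition differing from the mean of all screened samples at 99.7% confidence, in either direction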;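 note: slope of fluorescence ratio to pre-addition baseline per second over 15 to 24 s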). Particulars: thallium flux BTC fluorescence, at 10 µM, actives lie on both sides.
A short description of test [7]: inhibitors of Sendai virus-induced IRF3 signaling, primary screen, TLR/RLR signaling modifier project, cell-based, Sendai virus stimulus, luciferase, 10K MLSCN set (AID 602276;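 active = inhibition at or above 50% at 10 µM; inactive = inhibition below 50%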;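 note: firefly luciferase from ISG56 promoter only with Renilla not read in this screen; 0% = Sendai virus plus DMSO and 100% = medium plus DMSO without virus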). The settings on record: HEK293 RL24 IRF3 luciferase reporter, at 10 µM, stronger effect = higher value. A general note: In a reporter assay the amount or activity of a reporter protein is the signal.
Test [8] can be described thus: inhibitors of poly I:C-induced TLR3 signaling, primary screen, cell-based, poly I:C stimulus, luciferase, 10K MLSCN set (AID 602277;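 active = inhibition of the reporter signal at or above 50%; inactive = inhibition below 50%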). Particulars: HEK293-TLR3 RL24 IRF3 luciferase reporter, at 10 µM, stronger effect = higher value.

Sequence of Alpha-2C adrenergic receptor (Homo sapiens) (P18825 whole entry, looked up): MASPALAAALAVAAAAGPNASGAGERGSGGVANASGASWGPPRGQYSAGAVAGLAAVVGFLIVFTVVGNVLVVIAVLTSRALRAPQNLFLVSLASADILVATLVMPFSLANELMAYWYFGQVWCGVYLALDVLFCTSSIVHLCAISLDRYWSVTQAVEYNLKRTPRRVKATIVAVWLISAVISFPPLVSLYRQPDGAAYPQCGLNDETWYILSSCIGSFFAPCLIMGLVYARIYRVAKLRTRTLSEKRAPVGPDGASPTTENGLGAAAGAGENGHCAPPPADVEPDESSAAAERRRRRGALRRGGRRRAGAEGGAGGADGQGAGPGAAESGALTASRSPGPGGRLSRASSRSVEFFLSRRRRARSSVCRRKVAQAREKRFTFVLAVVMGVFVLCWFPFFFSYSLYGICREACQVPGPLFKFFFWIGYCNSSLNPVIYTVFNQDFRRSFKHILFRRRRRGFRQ
Sequence of Voltage-gated potassium channel subunit beta-2 (Rattus norvegicus) (P62483 whole entry, looked up): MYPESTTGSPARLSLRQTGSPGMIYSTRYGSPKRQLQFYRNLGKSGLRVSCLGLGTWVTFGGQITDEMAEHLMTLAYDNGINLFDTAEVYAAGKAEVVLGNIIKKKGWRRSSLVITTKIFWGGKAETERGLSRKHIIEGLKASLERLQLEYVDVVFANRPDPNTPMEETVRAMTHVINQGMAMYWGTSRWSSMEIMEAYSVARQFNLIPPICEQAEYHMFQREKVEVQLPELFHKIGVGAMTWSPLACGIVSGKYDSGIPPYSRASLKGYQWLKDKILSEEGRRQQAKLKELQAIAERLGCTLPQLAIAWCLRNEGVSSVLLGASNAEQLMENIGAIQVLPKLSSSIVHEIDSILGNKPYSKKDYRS

In the case of `Cc1ccc2c(c1)-c1c(cnn1CC(=O)Nc1ccccc1N1CCN(C)CC1)CO2`, the cell count in test [1] worked out at 521. Also, the inhibition in test [1] was -10.8% (inactive); in test [3] it was -3.4% (inactive); in test [7] it was 3.02% (inactive); in test [8], 7.29% (inactive). In test [2], the inhibition of aggregation is -22% (inactive). Moreover, the nuclei count in test [2] stood at 66.8%; in test [3] it was 108%. In addition, the fluorescence slope in test [4] is -0.507 (inactive). The NADPH fluorescence slope in test [5] is -9e-06 (inactive). In test [6], the slope is 0.00599 (inactive).

Take `O=C(CC1Oc2ccccc2NC1=O)NCCCN1CCOCC1` (centres undefined): the cell count in test [1] came to 620. Further, the inhibition in test [1] was 6.1% (inactive); in test [3] it was 24.8% (inactive); in test [7], 8.81% (inactive); in test [8] it was 38.3% (inactive). The inhibition of aggregation in test [2] is -1.6% (inactive). Moreover, the nuclei count in test [2] was 112%; in test [3], 100%. For the same compound, the fluorescence slope in test [4] was -0.56 (inactive). The NADPH fluorescence slope in test [5] was -1.9e-05 (inactive). Besides, in test [6], the slope is 0.00542 (inactive).

Regarding `O=C(c1ccc(=O)[nH]c1)N(Cc1ccco1)C1(C(=O)NC2CCCC2)CCCCC1`, in test [1], the cell count was determined as 296. Moreover, the inhibition is -7.1% (inactive) in test [1], -73.8% (inactive) in test [3], -75.5% (inactive) in test [7] and 96.9% (active) in test [8]. Besides, the inhibition of aggregation in test [2] is 42.7% (active). Also, the results for the nuclei count in test [2] and in test [3] were 85.1% and 104%, respectively. Besides, in test [4], the fluorescence slope is -0.529 (inactive). Also, the NADPH fluorescence slope in test [5] is -8.3e-05 (inactive). The slope in test [6] was 0.00538 (inactive).

Consider `Cn1c(C(=O)NCCCN2CCN(c3ccc(F)cc3)CC2)cc2c(=O)n(C)c3ccccc3c21`, for which the cell count in test [1] was found to be 655. Further, the inhibition was 1.1% (inactive) in test [1], -73.4% (inactive) in test [3], 6.19% (inactive) in test [7] and 39.1% (inactive) in test [8]. For the same compound, the inhibition of aggregation in test [2] is 6.5% (inactive). The figures for the nuclei count in test [2] and in test [3] were 107% and 118%, respectively. For the same compound, the fluorescence slope in test [4] was -0.42 (inactive). Further, the NADPH fluorescence slope in test [5] is -6.1e-05 (inactive). Besides, in test [6], the slope is 0.00607 (inactive).

Regarding `Cc1nnc(Nc2ccccn2)c2ccccc12`, the cell count in test [1] was found to be 657. For the same compound, the inhibition in test [1] is 7.2% (inactive); in test [3], -61.4% (inactive); in test [7] it was 8.64% (inactive); in test [8] it was 13.2% (inactive). Further, the inhibition of aggregation in test [2] was 8.1% (inactive). For the same compound, the nuclei count in test [2] worked out at 104%; in test [3] it was 109%. Also, the fluorescence slope in test [4] is -0.465 (inactive). For the same compound, the NADPH fluorescence slope in test [5] is -4.2e-05 (inactive). For the same compound, the slope in test [6] is 0.00477 (inactive).

With `Cc1nn(-c2nc3ccccc3s2)c(C)c1Oc1ccccc1O`, the cell count in test [1] was 591. Moreover, the inhibition in test [1] was -9.8% (inactive); in test [3] it was -154% (inactive); in test [7] it was 2.14% (inactive); in test [8] it was -97.7% (inactive). The inhibition of aggregation in test [2] is -19.1% (inactive). The nuclei count in test [2] is 107%; in test [3], 161%. In addition, the fluorescence slope in test [4] was -0.437 (inactive). The NADPH fluorescence slope in test [5] is -2.9e-06 (inactive). In addition, the slope in test [6] was 0.00527 (inactive).

For `Cc1ccc(C2c3c(oc4ccccc4c3=O)C(=O)N2c2nnc(C(C)C)s2)o1` (centres undefined), the cell count in test [1] was determined as 622. The inhibition in test [1] was -13.1% (inactive); in test [3], -37.8% (inactive); in test [7], 9.17% (inactive); in test [8], 19.7% (inactive). In test [2], the inhibition of aggregation was -21.4% (inactive). The nuclei count in test [2] was determined as 90.4%; in test [3] it was 102%. Further, in test [4], the fluorescence slope was -0.436 (inactive). Also, the NADPH fluorescence slope in test [5] is -5.6e-05 (inactive). Further, in test [6], the slope was 0.00484 (inactive).

On to `Cc1ccccc1OCc1nc2ccccc2c(=O)n1/N=C/c1ccco1`, for which the cell count in test [1] worked out at 373. For the same compound, the inhibition in test [1] is -13.1% (inactive); in test [3] it was -47.5% (inactive); in test [7], -5.07% (inactive); in test [8], -33% (inactive). Besides, the inhibition of aggregation in test [2] is 4% (inactive). Moreover, the figures for the nuclei count in test [2] and in test [3] were 57.5% and 85.3%, respectively. The fluorescence slope in test [4] was -0.46 (inactive). The NADPH fluorescence slope in test [5] was -4.6e-05 (inactive). In test [6], the slope is 0.00374 (inactive).

For the compound `O=C(Nc1ccc2c(c1)OCO2)c1cccc(Cl)c1`, the cell count in test [1] turned out to be 407. Also, the inhibition was 1.4% (inactive) in test [1], -22.5% (inactive) in test [3], -28.3% (inactive) in test [7] and -70.9% (inactive) in test [8]. Moreover, in test [2], the inhibition of aggregation is -14.3% (inactive). Further, the nuclei count in test [2] amounted to 107%; in test [3], 114%. Further, the fluorescence slope in test [4] is -0.398 (inactive). Moreover, the NADPH fluorescence slope in test [5] was -4.1e-06 (inactive). For the same compound, the slope in test [6] is 0.0047 (inactive).
